Values joined by “and” are separate entries in the source; they are usually repeats but may differ in a detail not shown here. Equal entries are not always repeated. A structure can be active in one record and inactive in another. Active and inactive are the calls of the source. How the source made its calls: active means hit-call score of the fitted dose curve at least 0.9, where 1 is the maximum; inactive means score below 0.9.

Test [1] is described as follows: ATG_GLI_CIS: Attagene CIS-FACTORIAL HepG2 Assay for human Zinc Finger Protein GLI1 (AID 2282945). As to conditions: HepG2, Attagene cis-factorial reporter mRNA, GLI element; actives raise or lower the signal. The method in brief:
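Bidirectional curve fits relative to DMSO, using reporter mRNA levels from RT-PCR plus capillary electrophoresis. Cells were HepG2 transiently carrying cis-regulated reporter constructs, harvested 24 h after dosing.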

Test [2] can be described thus: ATG_GRE_CIS: Attagene CIS-FACTORIAL HepG2 Assay for human Glucocorticoid Response Elements (GRE) (AID 2282947). As to conditions: HepG2 GRE cis-reporter, Attagene multiplex mRNA; actives raise or lower the signal. The essentials: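 Reporter transcripts read by RT-PCR with capillary electrophoresis fluorescence after a 24 h chemical exposure of HepG2 cells transiently transfected with multiple cis-element reporter units. Gain or loss fitted against DMSO.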

Test [3] is described as follows: ATG_ISRE_CIS: Attagene CIS-FACTORIAL HepG2 Assay for human Interferon Regulatory Factor 1 (IRF1) binding to an Interferon-Stimulated Response Element (ISRE) (AID 2282948). As to conditions: HepG2 ISRE cis-reporter (Attagene), mRNA transcription readout; actives raise or lower the signal. The method in brief:
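Endogenous transcription factor activity read as reporter transcript abundance via RT-PCR and capillary electrophoresis. HepG2 cells transiently transfected, 24 h chemical exposure. Gain or loss fitted against DMSO baseline.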

Test [4] can be described thus: ATG_M_32_CIS: Attagene CIS-FACTORIAL HepG2 Assay for M32 Transcription Factor (Internal Marker) (AID 2282949).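 Further: background control marker of the multiplexed CIS panel rather than a real target.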 As to conditions: HepG2 Attagene cis-factorial M32 reporter, mRNA; actives raise or lower the signal. The method in brief:
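HepG2 human liver cells transiently transfected with cis-promoter-driven multiple reporter transcription units, dosed 24 h. Reporter mRNA quantified by RT-PCR, FAM-labelled primer extension, HpaI digest and capillary electrophoresis; bidirectional fit versus DMSO baseline.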

Test [5] in a line: ATG_M_06_CIS: Attagene CIS-FACTORIAL HepG2 Assay for M06 Transcription Factor (Internal Marker) (AID 2282950). As to conditions: HepG2 Attagene CIS-FACTORIAL M06 internal marker reporter; actives raise or lower the signal. The essentials: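 Measured 24 h post-dosing in transiently transfected HepG2 cells, this internal-marker endpoint reports reporter mRNA via RT-PCR with fluorescent primer extension and capillary electrophoresis. DMSO served as negative control and baseline for bidirectional fitting.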

Test [6] concerns the target Hypoxia-inducible factor 1-alpha (Homo sapiens) (UniProt Q16665). The experiment in a line: ATG_HIF1a_CIS: Attagene CIS-FACTORIAL HepG2 Assay for human Hypoxia Inducible Factor 1 (HIF1A) (AID 2282951). As to conditions: HepG2 Attagene cis-factorial HIF1a reporter transcription; actives raise or lower the signal. The essentials: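 Dosed 24 h, transfected HepG2 cells yielded total RNA whose reporter transcripts were RT-PCR-amplified and sized by capillary electrophoresis using fluorescent labelling; DMSO defined baseline, with gain and loss of signal both fitted.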

Test [7] deals with Hepatocyte nuclear factor 6 (Homo sapiens) (UniProt Q9UBC0). The experiment in a line: ATG_HNF6_CIS: Attagene CIS-FACTORIAL HepG2 Assay for human Hepatocyte Nuclear Factor 6 (HNF6) (AID 2282952). As to conditions: HepG2 Attagene cis-factorial HNF6 reporter transcription; actives raise or lower the signal. The method in brief:
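Endogenous transcription factor activity in human HepG2 liver cells was captured through cis-regulated reporter constructs. After 24 h treatment, reporter mRNA was measured by RT-PCR with capillary electrophoresis, and activity was fitted in both directions relative to DMSO.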

Test [8] concerns the target Heat shock factor protein 1 (Homo sapiens) (UniProt Q00613). In words: ATG_HSE_CIS: Attagene CIS-FACTORIAL HepG2 Assay for human Heat Shock Transcription Factor 1 (HSE) (AID 2282953). As to conditions: HepG2 HSE cis-reporter, Attagene RNA transcription; actives raise or lower the signal. The method in brief: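 Reporter mRNA induction in HepG2 is measured 24 h after dosing, using transiently transfected multiplexed cis-regulated reporter units. Signal comes from capillary electrophoresis of labelled RT-PCR products, with DMSO as negative control.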

A short description of test [9]: ATG_MRE_CIS: Attagene CIS-FACTORIAL HepG2 Assay for human Metal Responsive Element (MRE) (AID 2282954). As to conditions: HepG2 MRE cis-reporter transcription, Attagene multiplex; actives raise or lower the signal. The essentials: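 Endogenous MRE-dependent transcription read as reporter mRNA in transiently transfected human HepG2 cells at 24 h. RNA reverse-transcribed, PCR-amplified, labelled and resolved by capillary electrophoresis; gain or loss relative to DMSO.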

The nature of test [10]: ATG_PBREM_CIS: Attagene CIS-FACTORIAL HepG2 Assay for human Phenobarbital-responsive Enhancer Module (PBREM) (AID 2282955). As to conditions: HepG2 PBREM cis-reporter, Attagene multiplexed transcription; actives raise or lower the signal. The essentials:
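Transfected liver-derived HepG2 cells exposed 24 h; PBREM reporter transcript quantified via RT-PCR and capillary electrophoresis, with activity in either direction referenced to DMSO.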

Test [11] concerns the target Paired box protein Pax-6 (Homo sapiens) (UniProt P26367). In words: ATG_Pax6_CIS: Attagene CIS-FACTORIAL HepG2 Assay for human Paired Box 6 (PAX6) (AID 2282956). As to conditions: HepG2 CIS-FACTORIAL PAX6 reporter transcription, RNA readout; actives raise or lower the signal. The essentials: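 Read-out is reporter transcript level, measured by RT-PCR with fluorescent primer extension and capillary electrophoresis after 24 h dosing of transfected HepG2 cells. Activity in either direction fitted relative to DMSO control.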

A short description of test [12]: ATG_PXRE_CIS: Attagene CIS-FACTORIAL HepG2 Assay for human Pregnane X Receptor Element (PXRE) (AID 2282957). As to conditions: HepG2 Attagene CIS-FACTORIAL PXRE reporter, mRNA; actives raise or lower the signal. The method in brief: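 Endogenous transcription factor activity in HepG2 was gauged through induction of reporter mRNA driven by a cis-regulating promoter element, sampled 24 h post-treatment. Activity was fitted in both directions against DMSO negative control.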

Test [13] can be described thus: ATG_RORE_CIS: Attagene CIS-FACTORIAL HepG2 Assay for human RAR-related Orphan Receptor Element (RORE) (AID 2282959). As to conditions: HepG2 Attagene cis-factorial RORE reporter, mRNA; actives raise or lower the signal. The essentials:
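Transiently transfected HepG2 reporter cells were treated 24 h. Reporter transcripts were detected by RT-PCR and capillary electrophoresis, with bidirectional fitting against DMSO.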

Test [14] is described as follows: ATG_Sox_CIS: Attagene CIS-FACTORIAL HepG2 Assay for human SRY-box transcription factor (SOX) (AID 2282960). As to conditions: HepG2 Attagene cis-factorial SOX reporter, mRNA; actives raise or lower the signal. The essentials:
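Gain- or loss-of-signal endpoint, fitted bidirectionally with DMSO as negative control. Based on reporter mRNA from transfected HepG2 cells harvested 24 h post-treatment and quantified via RT-PCR and capillary electrophoresis.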

The target of test [15] is Transcription factor Sp1 (Homo sapiens) (UniProt P08047). The experiment in a line: ATG_Sp1_CIS: Attagene CIS-FACTORIAL HepG2 Assay for human Specificity Protein 1 (Sp1) (AID 2282961). As to conditions: HepG2 Sp1 cis-reporter transcription, actives raise or lower the signal. The essentials: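 Endpoint reflects endogenous Sp1 transcriptional activity, not an exogenous fusion protein: HepG2 cells with transfected cis-regulated reporters, 24 h dosing, RT-PCR/capillary electrophoresis mRNA read-out, DMSO-normalised bidirectional fit.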

Test [16] can be described thus: ATG_SREBP_CIS: Attagene CIS-FACTORIAL HepG2 Assay for human Sterol Regulatory Element Binding (SREBP) (AID 2282962). As to conditions: HepG2 Attagene cis-factorial SREBP reporter, mRNA; actives raise or lower the signal. The method in brief:
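Endogenous SREBP activity read as cis-element-driven reporter transcript in transiently transfected HepG2, 24 h post-dosing; quantified via RT-PCR plus capillary electrophoresis of fluorescent fragments. Gain or loss of signal fitted relative to DMSO baseline.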

In test [17] the target is Signal transducer and activator of transcription 3 (Homo sapiens) (UniProt P40763). In words: ATG_STAT3_CIS: Attagene CIS-FACTORIAL HepG2 Assay for human Signal Transducer and Activator of Transcription 3 (STAT3) (AID 2282963). As to conditions: HepG2, Attagene cis-factorial STAT3 reporter transcription; actives raise or lower the signal. The method in brief: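 Readout is reporter transcript quantified by RT-PCR and capillary electrophoresis, with 6-FAM primer extension and HpaI digestion. Total RNA is taken 24 h after dosing transiently transfected HepG2 carrying cis-regulated reporter units. Bidirectional fit against DMSO.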

The nature of test [18]: ATG_TA_CIS: Attagene CIS-FACTORIAL HepG2 Assay for human TA Basal Promoter (AID 2282964). As to conditions: HepG2 Attagene CIS-factorial TA basal promoter reporter; actives raise or lower the signal. The essentials: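 Cis-factorial format in HepG2: reporters report endogenous factors, not chimeric Gal4 fusions. After 24 h treatment, reporter transcripts were measured by RT-PCR-capillary electrophoresis fluorescence, analysed bidirectionally versus DMSO.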

A short description of test [19]: ATG_PPRE_CIS: Attagene CIS-FACTORIAL HepG2 Assay for human Peroxisome Proliferator-activated Response Element (PPRE) (AID 2282958). As to conditions: HepG2 PPRE cis-element reporter, Attagene transcription factor profiling; actives raise or lower the signal. The essentials: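 Measured endpoint: PPRE-controlled reporter mRNA, detected by RT-PCR and capillary electrophoresis fluorescence, from transiently transfected HepG2 cells 24 h after dosing. Curves fitted in both directions using DMSO baseline.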

The target of test [20] is Bile acid receptor (Homo sapiens) (UniProt Q96RI1). The experiment in a line: ATG_IR1_CIS: Attagene CIS-FACTORIAL HepG2 Assay for human Nuclear Receptor Subfamily 1 Group H Member 4 (NR1H4), IR1 submotif (AID 2282946). As to conditions: IR1 reporter transcription, actives raise or lower the signal. The method in brief:
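HepG2 cells transiently transfected with multiplexed cis-element reporter units read endogenous transcription factor activity. After 24 h compound exposure, reporter mRNA was quantified by RT-PCR, fluorescent labelling, HpaI digestion and capillary electrophoresis; bidirectional fitting versus DMSO baseline.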

Heat shock factor protein 1 (Homo sapiens), sequence (Q00613 whole entry, looked up): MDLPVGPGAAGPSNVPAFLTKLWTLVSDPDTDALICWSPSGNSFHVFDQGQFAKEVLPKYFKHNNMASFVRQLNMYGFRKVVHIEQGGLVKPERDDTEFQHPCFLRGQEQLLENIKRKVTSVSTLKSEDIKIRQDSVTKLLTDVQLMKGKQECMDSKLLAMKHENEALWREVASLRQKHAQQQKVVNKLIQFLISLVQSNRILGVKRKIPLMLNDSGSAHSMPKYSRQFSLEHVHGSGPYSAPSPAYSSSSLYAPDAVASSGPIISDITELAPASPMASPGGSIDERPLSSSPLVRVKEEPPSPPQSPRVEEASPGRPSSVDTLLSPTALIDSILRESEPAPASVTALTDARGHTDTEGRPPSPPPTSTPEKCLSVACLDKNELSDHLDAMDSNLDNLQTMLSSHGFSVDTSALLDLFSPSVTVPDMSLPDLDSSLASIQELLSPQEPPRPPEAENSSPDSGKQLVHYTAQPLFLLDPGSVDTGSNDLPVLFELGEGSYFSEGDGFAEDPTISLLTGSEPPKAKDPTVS
Transcription factor Sp1 (Homo sapiens), sequence (P08047 whole entry, looked up, the tested form may be a part): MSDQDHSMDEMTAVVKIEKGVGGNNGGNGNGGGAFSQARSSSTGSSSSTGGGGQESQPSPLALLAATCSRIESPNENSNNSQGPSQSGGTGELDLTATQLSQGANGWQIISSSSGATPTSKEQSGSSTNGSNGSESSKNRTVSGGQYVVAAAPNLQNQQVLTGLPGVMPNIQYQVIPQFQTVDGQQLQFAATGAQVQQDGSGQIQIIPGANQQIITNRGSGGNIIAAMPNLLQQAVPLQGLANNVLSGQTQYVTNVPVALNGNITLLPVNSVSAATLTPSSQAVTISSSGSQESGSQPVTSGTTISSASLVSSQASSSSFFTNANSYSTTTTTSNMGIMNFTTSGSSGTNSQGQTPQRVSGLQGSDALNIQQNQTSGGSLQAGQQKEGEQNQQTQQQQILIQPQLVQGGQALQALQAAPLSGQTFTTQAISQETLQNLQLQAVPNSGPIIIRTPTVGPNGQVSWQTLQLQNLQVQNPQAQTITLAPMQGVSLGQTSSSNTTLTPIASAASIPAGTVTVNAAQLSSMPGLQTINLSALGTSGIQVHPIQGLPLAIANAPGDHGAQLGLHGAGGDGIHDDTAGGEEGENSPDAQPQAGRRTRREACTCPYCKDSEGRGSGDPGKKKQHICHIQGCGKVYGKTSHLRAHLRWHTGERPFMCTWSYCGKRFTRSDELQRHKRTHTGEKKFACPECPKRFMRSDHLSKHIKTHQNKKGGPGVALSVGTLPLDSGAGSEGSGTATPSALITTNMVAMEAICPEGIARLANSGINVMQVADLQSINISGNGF
Signal transducer and activator of transcription 3 (Homo sapiens), sequence (P40763 whole entry, looked up): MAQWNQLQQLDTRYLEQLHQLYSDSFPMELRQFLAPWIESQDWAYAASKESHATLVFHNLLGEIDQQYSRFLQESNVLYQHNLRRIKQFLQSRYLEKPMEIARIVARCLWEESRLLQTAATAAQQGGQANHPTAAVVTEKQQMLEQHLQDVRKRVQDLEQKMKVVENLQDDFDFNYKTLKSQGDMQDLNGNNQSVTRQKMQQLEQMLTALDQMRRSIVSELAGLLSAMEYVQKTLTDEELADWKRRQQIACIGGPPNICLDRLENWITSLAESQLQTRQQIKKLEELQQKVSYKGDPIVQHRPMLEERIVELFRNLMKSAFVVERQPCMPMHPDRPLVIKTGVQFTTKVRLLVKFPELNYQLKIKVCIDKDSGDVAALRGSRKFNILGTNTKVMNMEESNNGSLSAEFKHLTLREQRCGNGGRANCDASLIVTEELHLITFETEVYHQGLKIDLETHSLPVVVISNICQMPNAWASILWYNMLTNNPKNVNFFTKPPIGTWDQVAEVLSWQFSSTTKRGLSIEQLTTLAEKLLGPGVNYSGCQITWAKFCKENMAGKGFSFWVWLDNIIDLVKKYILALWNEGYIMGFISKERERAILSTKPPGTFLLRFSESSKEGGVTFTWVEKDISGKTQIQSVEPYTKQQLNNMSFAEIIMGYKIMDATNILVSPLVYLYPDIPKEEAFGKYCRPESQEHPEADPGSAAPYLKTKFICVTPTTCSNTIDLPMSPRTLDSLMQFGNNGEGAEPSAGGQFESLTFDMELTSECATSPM
Paired box protein Pax-6 (Homo sapiens), sequence (P26367 whole entry, looked up): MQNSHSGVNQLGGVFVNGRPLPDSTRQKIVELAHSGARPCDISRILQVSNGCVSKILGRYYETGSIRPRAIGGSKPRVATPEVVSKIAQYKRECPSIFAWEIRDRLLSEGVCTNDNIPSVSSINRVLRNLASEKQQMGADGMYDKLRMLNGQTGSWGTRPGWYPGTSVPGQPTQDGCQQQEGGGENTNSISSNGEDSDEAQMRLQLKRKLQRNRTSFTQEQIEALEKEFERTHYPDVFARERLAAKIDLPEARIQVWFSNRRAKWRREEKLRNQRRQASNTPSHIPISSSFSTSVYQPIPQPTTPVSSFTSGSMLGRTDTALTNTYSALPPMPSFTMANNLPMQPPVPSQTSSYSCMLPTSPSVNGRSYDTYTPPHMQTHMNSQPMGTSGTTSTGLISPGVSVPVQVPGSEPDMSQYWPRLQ
Hepatocyte nuclear factor 6 (Homo sapiens), sequence (Q9UBC0 whole entry, looked up): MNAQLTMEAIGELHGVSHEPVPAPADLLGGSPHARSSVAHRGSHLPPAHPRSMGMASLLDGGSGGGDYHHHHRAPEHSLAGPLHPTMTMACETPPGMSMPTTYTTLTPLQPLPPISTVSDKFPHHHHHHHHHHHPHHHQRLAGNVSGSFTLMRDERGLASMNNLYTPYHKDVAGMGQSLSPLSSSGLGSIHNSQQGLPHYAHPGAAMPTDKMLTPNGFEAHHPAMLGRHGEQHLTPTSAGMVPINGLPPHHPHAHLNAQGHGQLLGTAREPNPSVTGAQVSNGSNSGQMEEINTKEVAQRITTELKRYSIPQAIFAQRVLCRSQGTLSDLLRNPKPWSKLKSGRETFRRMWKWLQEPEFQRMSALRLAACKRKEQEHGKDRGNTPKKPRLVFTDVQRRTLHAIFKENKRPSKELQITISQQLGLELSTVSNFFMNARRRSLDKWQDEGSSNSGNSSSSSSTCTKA
Hypoxia-inducible factor 1-alpha (Homo sapiens), sequence (Q16665 whole entry, looked up): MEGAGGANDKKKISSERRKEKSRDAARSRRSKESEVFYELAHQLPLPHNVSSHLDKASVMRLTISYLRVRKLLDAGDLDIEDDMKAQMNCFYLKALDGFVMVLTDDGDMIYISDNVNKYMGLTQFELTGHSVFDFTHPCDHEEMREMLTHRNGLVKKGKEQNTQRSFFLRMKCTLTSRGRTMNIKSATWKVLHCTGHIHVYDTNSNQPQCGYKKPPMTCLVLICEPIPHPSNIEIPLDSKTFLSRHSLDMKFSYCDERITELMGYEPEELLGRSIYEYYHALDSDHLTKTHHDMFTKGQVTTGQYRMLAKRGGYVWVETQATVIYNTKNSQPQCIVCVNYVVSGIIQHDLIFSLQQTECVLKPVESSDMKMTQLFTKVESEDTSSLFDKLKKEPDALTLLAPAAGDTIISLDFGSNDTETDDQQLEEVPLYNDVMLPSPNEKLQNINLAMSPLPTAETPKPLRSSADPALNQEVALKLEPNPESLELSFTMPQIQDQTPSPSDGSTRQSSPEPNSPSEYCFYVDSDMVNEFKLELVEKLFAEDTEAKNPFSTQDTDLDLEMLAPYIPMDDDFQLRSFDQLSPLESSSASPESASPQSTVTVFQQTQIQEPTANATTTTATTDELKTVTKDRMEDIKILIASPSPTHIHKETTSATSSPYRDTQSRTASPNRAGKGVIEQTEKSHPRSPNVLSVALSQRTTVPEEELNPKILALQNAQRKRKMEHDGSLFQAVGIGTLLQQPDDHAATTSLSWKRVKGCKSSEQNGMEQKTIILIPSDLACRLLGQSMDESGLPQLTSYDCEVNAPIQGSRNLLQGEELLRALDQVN
Bile acid receptor (Homo sapiens), sequence (Q96RI1 whole entry, looked up): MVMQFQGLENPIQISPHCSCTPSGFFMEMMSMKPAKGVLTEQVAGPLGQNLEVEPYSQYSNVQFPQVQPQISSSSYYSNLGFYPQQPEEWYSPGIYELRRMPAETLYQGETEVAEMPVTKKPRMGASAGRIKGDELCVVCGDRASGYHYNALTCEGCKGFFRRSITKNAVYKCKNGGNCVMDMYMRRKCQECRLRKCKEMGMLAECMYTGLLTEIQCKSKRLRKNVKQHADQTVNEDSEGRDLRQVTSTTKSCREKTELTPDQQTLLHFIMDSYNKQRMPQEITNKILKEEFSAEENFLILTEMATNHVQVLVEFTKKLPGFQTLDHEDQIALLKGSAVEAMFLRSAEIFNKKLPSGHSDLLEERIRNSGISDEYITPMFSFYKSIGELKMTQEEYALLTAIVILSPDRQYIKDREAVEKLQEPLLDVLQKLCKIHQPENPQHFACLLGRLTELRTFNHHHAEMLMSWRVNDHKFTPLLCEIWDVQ

On to `CCCCC(CC)COC(=O)c1ccccc1C(=O)O` (stereo not given), for which the molecule was classed as inactive in test [1], in [2], in [3], in [4], in [5] and in test [6]. In addition, the call in [7], in test [8], in test [9], in [10], in test [11] and in test [13] was inactive. In addition, the result in [14], in test [15], in [16], in [17] and in test [18] was inactive. Moreover, the AC50 (in general, the midpoint of the concentration-response curve, whichever way the signal moves) in test [12] is 24.6 µM (active).
Consider `CC(=O)S[C@@H]1CC2=CC(=O)CC[C@]2(C)[C@H]2CC[C@@]3(C)[C@@H](CC[C@@]34CCC(=O)O4)[C@H]12`, for which the result in [1], in test [2], in test [3], in [4], in [5] and in test [6] was inactive. The molecule was classed as inactive in test [7], in test [8], in test [9], in [10], in test [11] and in test [12]. For the same molecule, the result in [19], in test [13], in test [14], in test [15], in test [16] and in test [17] was inactive. Also, the molecule was classed as inactive in [18]. The AC50 in [3] is 48.9 µM (active) and 26.1 µM (active) and 48.1 µM (active); in test [8] it was 171 µM (active); in test [9], 76.9 µM (active) [middle of 4 runs]; in test [12] it was 7.65 µM (active) [middle of 4 runs]; in test [19] it was 2.4 µM (active); in test [15], 26.3 µM (active) and 4.58 µM (active). The AC50 in test [16] was 100 µM (active); in test [17] it was 178 µM (active); in test [18] it was 182 µM (active).
As to `COCCO`, the call in test [1], in [2], in test [3], in test [4], in test [5] and in test [6] was inactive. For the same molecule, the call in test [7], in test [8], in test [9], in test [10], in test [11] and in [12] was inactive. Also, the outcome in [19], in test [13], in [14], in [15], in [16] and in [17] was inactive. Moreover, the molecule was called inactive in [18]. Further, the AC50 in test [12] is 24.7 µM (active).
With `COC(=O)CSc1cc(N=c2sc(=O)n3n2CCCC3)c(F)cc1Cl`, the molecule was classed as inactive in test [1], in [20], in [2], in test [3], in [4] and in [5]. The result in test [6], in test [7], in test [8], in test [9], in test [10] and in test [11] was inactive. Moreover, the call in test [13], in test [14], in [15], in test [16], in test [17] and in test [18] was inactive. Moreover, the AC50 is 9.92 µM (active) in [12] and 10.4 µM (active) in [19].
On to `OB(O)O`, for which the molecule was called inactive in [20], in test [2], in test [3], in test [4], in test [5] and in test [6]. Besides, the result in [7], in test [8], in test [9], in test [10], in test [11] and in test [19] was inactive. The molecule was classed as inactive in test [13], in test [14], in test [15], in test [16], in test [17] and in [18]. Besides, the AC50 in [12] is 81.3 µM (active).

Values taken from PubChem BioAssay (EPA / NIEHS).
